Source: PubChem BioAssay AID1159580 (chemical genetic matrix, 2015)
Out of some 5,500 compounds screened, about 2,000 (36%) were called active. Another 18% or so got no clear call; they are omitted. Rule as the data show it: active = normalized growth mostly below about 0.91 (no sharp cut-off); inconclusive = no clear call, values can overlap the other calls; inactive = mostly above about 0.92. This is one part of the list.

Test: chemical genetic growth profiling, strain panel (AID 1159580);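 also: tested at 20 µM; growth read once vehicle control cultures reached saturation at 30 °C; 1 = growth at the plate median or of vehicle wells; lower values mean less growth of the strain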
Settings: growth OD

Measured: normalized growth

CCOC(=O)[C@H](CCc1ccccc1)N[C@@H](C)C(=O)N1[C@H](C(=O)O)C[C@@H]2CCC[C@@H]21
inactive: S. cerevisiae deletion strains, locus YJR075W, strain HOC1, active compounds read low 0.998 | S. cerevisiae deletion strains, locus YKL009W, strain mrt4, active compounds read low 1.01 | S. cerevisiae deletion strains, locus YKL068W, active compounds read low 1.02 | S. cerevisiae deletion strains, locus YKL085W, strain MDH1 (second series), active compounds read low 1.02 | S. cerevisiae deletion strains, locus YKL085W, strain MDH1, active compounds read low 1.02 | S. cerevisiae deletion strains, locus YKL160W, strain elf1, active compounds read low 0.981 | S. cerevisiae deletion strains, locus YKL190W, strain CNB1, active compounds read low 1.01 | S. cerevisiae deletion strains, locus YKR001C, strain vps1, active compounds read low 1.02 | S. cerevisiae deletion strains, locus YKR026C, strain gcn3, active compounds read low 0.98 | S. cerevisiae deletion strains, locus YKR091W, strain srl3, active compounds read low 0.985 | S. cerevisiae deletion strains, locus YLL001W, strain dnm1, active compounds read low 0.989 | S. cerevisiae deletion strains, locus YLL026W, active compounds read low 0.991 | S. cerevisiae deletion strains, locus YLL041C, strain sdh2, active compounds read low 0.982 | S. cerevisiae deletion strains, locus YLR027C, strain aat2, active compounds read low 0.992 | S. cerevisiae deletion strains, locus YLR039C, strain RIC1, active compounds read low 1.06 | S. cerevisiae deletion strains, locus YLR058C, strain SHM2, active compounds read low 1.01 | S. cerevisiae deletion strains, locus YLR102C, strain apc9, active compounds read low 1.02 | S. cerevisiae deletion strains, locus YLR113W, strain HOG1, active compounds read low 0.98 | S. cerevisiae deletion strains, locus YLR221C, strain rsa3, active compounds read low 1 | S. cerevisiae deletion strains, locus YLR258W, strain gsy2, active compounds read low 0.991 | S. cerevisiae deletion strains, locus YLR262C, strain YPT6 (second series), active compounds read low 0.967 | S. cerevisiae deletion strains, locus YLR262C, strain YPT6, active compounds read low 1.08 | S. cerevisiae deletion strains, locus YLR268W, strain sec22, active compounds read low 1.02 | S. cerevisiae deletion strains, locus YLR320W, strain mms22, active compounds read low 0.975 | S. cerevisiae deletion strains, locus YLR330W, strain CHS5, active compounds read low 1.01 | S. cerevisiae deletion strains, locus YLR342W, strain FKS1 (second series), active compounds read low 1.02 | S. cerevisiae deletion strains, locus YLR342W, strain FKS1, active compounds read low 0.989 | S. cerevisiae deletion strains, locus YLR357W, strain rsc2, active compounds read low 0.978 | S. cerevisiae deletion strains, locus YLR370C, strain arc18, active compounds read low 0.98 | S. cerevisiae deletion strains, locus YLR371W, strain rom2, active compounds read low 1.01 | S. cerevisiae deletion strains, locus YLR384C, strain iki3, active compounds read low 0.984 | S. cerevisiae deletion strains, locus YLR418C, strain cdc73, active compounds read low 1.06 | S. cerevisiae deletion strains, locus YML016C, strain PPZ1, active compounds read low 1.02 | S. cerevisiae deletion strains, locus YML032C, strain rad52, active compounds read low 1.02 | S. cerevisiae deletion strains, locus YML120C, strain ndi1, active compounds read low 0.993 | S. cerevisiae deletion strains, locus YML124C, strain tub3, active compounds read low 1.02 | S. cerevisiae deletion strains, locus YMR058W, strain fet3, active compounds read low 0.99 | S. cerevisiae deletion strains, locus YMR078C, strain ctf18, active compounds read low 1.03 | S. cerevisiae deletion strains, locus YMR125W, strain sto1, active compounds read low 0.976 | S. cerevisiae deletion strains, locus YMR129W, active compounds read low 0.979 | S. cerevisiae deletion strains, locus YMR205C, strain PFK2, active compounds read low 0.981 | S. cerevisiae deletion strains, locus YMR223W, strain ubp8, active compounds read low 1.02 | S. cerevisiae deletion strains, locus YMR231W, strain pep5, active compounds read low 0.978 | S. cerevisiae deletion strains, locus YMR263W, strain SAP30, active compounds read low 1.02 | S. cerevisiae deletion strains, locus YMR307W, strain GAS1, active compounds read low 1.04 | S. cerevisiae deletion strains, locus YNL067W, strain RPL9B, active compounds read low 1.01 | S. cerevisiae deletion strains, locus YNL071W, strain lat1, active compounds read low 0.975 | S. cerevisiae deletion strains, locus YNL128W, strain TEP1, active compounds read low 1 | S. cerevisiae deletion strains, locus YNL153C, strain GIM3, active compounds read low 1.01 | S. cerevisiae deletion strains, locus YNL183C, strain NPR1, active compounds read low 0.968 | S. cerevisiae deletion strains, locus YNL209W, strain ssb2, active compounds read low 0.981 | S. cerevisiae deletion strains, locus YNL233W, strain BNI4, active compounds read low 1 | S. cerevisiae deletion strains, locus YNL248C, strain rpa49, active compounds read low 0.986 | S. cerevisiae deletion strains, locus YNL250W, strain rad50, active compounds read low 1.03 | S. cerevisiae deletion strains, locus YNL271C, strain bni1, active compounds read low 1.02 | S. cerevisiae deletion strains, locus YNL298W, strain CLA4, active compounds read low 1.03 | S. cerevisiae deletion strains, locus YNL307C, strain MCK1, active compounds read low 1.02 | S. cerevisiae deletion strains, locus YNL322C, strain KRE1 (second series), active compounds read low 0.982 | S. cerevisiae deletion strains, locus YNL322C, strain KRE1, active compounds read low 1.01 | S. cerevisiae deletion strains, locus YNR049C, strain mso1, active compounds read low 0.985 | S. cerevisiae deletion strains, locus YNR052C, strain pop2, active compounds read low 1.01 | S. cerevisiae deletion strains, locus YOL006C, strain TOP1, active compounds read low 1.03 | S. cerevisiae deletion strains, locus YOL012C, strain htz1 1.2 | S. cerevisiae deletion strains, locus YOL147C, strain pex11, active compounds read low 1.01 | S. cerevisiae deletion strains, locus YOR001W, strain rrp6, active compounds read low 0.997 | S. cerevisiae deletion strains, locus YOR061W, strain CKA2, active compounds read low 1.01 | S. cerevisiae deletion strains, locus YOR069W, strain VPS5, active compounds read low 1 | S. cerevisiae deletion strains, locus YOR070C, strain gyp1, active compounds read low 0.991 | S. cerevisiae deletion strains, locus YOR080W, strain dia2, active compounds read low 0.982 | S. cerevisiae deletion strains, locus YOR083W, strain WHI5, active compounds read low 0.984 | S. cerevisiae deletion strains, locus YOR106W, strain vam3, active compounds read low 1.01 | S. cerevisiae deletion strains, locus YOR136W, strain idh2, active compounds read low 1.02 | S. cerevisiae deletion strains, locus YOR144C, strain elg1, active compounds read low 1.02 | S. cerevisiae deletion strains, locus YOR184W, strain ser1, active compounds read low 1.03 | S. cerevisiae deletion strains, locus YOR231W, strain MKK1, active compounds read low 0.983 | S. cerevisiae deletion strains, locus YOR265W, strain rbl2, active compounds read low 0.979 | S. cerevisiae deletion strains, locus YOR270C, strain vph1, active compounds read low 1.03 | S. cerevisiae deletion strains, locus YOR290C, strain snf2, active compounds read low 0.988 | S. cerevisiae deletion strains, locus YOR316C, strain cot1, active compounds read low 1.02 | S. cerevisiae deletion strains, locus YPL051W, strain arl3, active compounds read low 0.987 | S. cerevisiae deletion strains, locus YPL055C, strain LGE1, active compounds read low 1.02 | S. cerevisiae deletion strains, locus YPL078C, strain atp4, active compounds read low 0.977 | S. cerevisiae deletion strains, locus YPL106C, strain sse1, active compounds read low 0.988 | S. cerevisiae deletion strains, locus YPL240C, strain hsp82, active compounds read low 0.984 | S. cerevisiae deletion strains, locus YPL241C, strain CIN2, active compounds read low 0.999 | S. cerevisiae deletion strains, locus YPL256C, strain CLN2, active compounds read low 0.973 | S. cerevisiae deletion strains, locus YPR119W, strain clb2, active compounds read low 1.01 | S. cerevisiae deletion strains, locus YPR141C, strain kar3, active compounds read low 1.03 | S. cerevisiae deletion strains, locus YPR163C, strain tif3, active compounds read low 1.01 | S. cerevisiae deletion strains, locus YPR167C, strain met16, active compounds read low 1.02 | S. cerevisiae deletion strains, strain wtn01, active compounds read low 1.02 | S. cerevisiae strains, strain wild type, active compounds read low 1.01
